About 83,000 compounds went through this panel and 20% of them were active in at least one assay; those are over-represented in the sample as a whole.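 How to read the values: 0–100, growth inhibition (40 = 60% inhibited); 0, no net growth; -100 to 0, cell death (-40 = 40% of starting cells died; -100 = all dead).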 Values without a mark were called inactive. Activity calls are given as the source filed them. The calls were made as follows: active = growth percent below 10; inactive = the rest.
What was measured:
Test in all cases: NCI-60 one-dose screen, 48 h (100 = growth as untreated, 0 = no growth, -100 = all killed)
Conditions in all cases: 10 µM unless noted
HCT-15 colon = system: HCT-15 colon
HT29 colon = system: HT29 colon
SNB-75 CNS = system: SNB-75 CNS
SNB-19 CNS = system: SNB-19 CNS
U251 CNS = system: U251 CNS
SK-MEL-5 melanoma = system: SK-MEL-5 melanoma
UACC-62 melanoma = system: UACC-62 melanoma
LOX IMVI melanoma = system: LOX IMVI melanoma
SK-MEL-28 melanoma = system: SK-MEL-28 melanoma
SN12C renal = system: SN12C renal
UO-31 renal = system: UO-31 renal
TK-10 renal = system: TK-10 renal
ACHN renal = system: ACHN renal
CAKI-1 renal = system: CAKI-1 renal
A498 renal = system: A498 renal
CCRF-CEM leukemia = system: CCRF-CEM leukemia
MOLT-4 leukemia = system: MOLT-4 leukemia
EKVX NSCLC = system: EKVX NSCLC
SK-MEL-2 melanoma = system: SK-MEL-2 melanoma

SMILES	growth (HCT-15 colon)	growth (HT29 colon)	growth (SNB-75 CNS)	growth (SNB-19 CNS)	growth (U251 CNS)	growth (SK-MEL-5 melanoma)	growth (UACC-62 melanoma)	growth (LOX IMVI melanoma)	growth (SK-MEL-28 melanoma)	growth (SN12C renal)	growth (UO-31 renal)	growth (TK-10 renal)	growth (ACHN renal)	growth (CAKI-1 renal)	growth (A498 renal)	growth (CCRF-CEM leukemia)	growth (MOLT-4 leukemia)	growth (EKVX NSCLC)	growth (SK-MEL-2 melanoma)
COc1ccc(C(=O)c2sc3nc(C)cc(C)c3c2N)cc1OC	85.4%	88.2%	84.3%	79.6%	66%	93.4%	80.8%	96.5%	101%	102%	87.3%	88.7%	88.2%	99.5%	87.5%	98.2%	96.4%		
O=C(CCN1C(=O)/C(=C/c2ccc(Cl)cc2)SC1=S)NCCCN1CCOCC1	98%	105%	92.4%	101%	102%	97.5%	92.4%	99.7%	100%	98.5%	84.9%	110%	91.4%	94.4%		103%	102%	90.9%	
COc1ccccc1NS(=O)(=O)c1ccc2oc(SC(C)C)nc2c1	125%	96.3%	102%	93.7%	138%	49.9%	59.9%	146%	115%	89.3%	73.5%	102%	151%	71.2%	91.4%	65%	69.6%	55.9%	
NC(N)=N/N=C(/c1ccccc1)c1ccc(F)cc1	10.3%	-1.2% (active)	18%	26.8%	4.79% (active)	-18.7% (active)	4.05% (active)	18.6%	35.1%	17.2%	-8.69% (active)	50.5%	29.3%		-16.6% (active)	-14.3% (active)	-10.1% (active)	35.1%	
O=C1OCC2=C1C(c1ccncc1)c1cc3c(cc1N2CCO)OCO3 (centres undefined)	103%	106%	95.7%	100%	96.7%	98.6%	94.9%	99.9%	102%		94.7%	101%	105%	99.3%	90%	94%	107%	101%	
C#CCOc1ccc2ncnc(N3CCC(NC(=O)CCl)CC3)c2c1	67.7% [8.25 µM]	64.9% [8.25 µM]	24.2% [8.25 µM]	77.9% [8.25 µM]	66.1% [8.25 µM]	75% [8.25 µM]	72.7% [8.25 µM]		77.5% [8.25 µM]	63.6% [8.25 µM]	40.6% [8.25 µM]	69% [8.25 µM]	57.6% [8.25 µM]	71.4% [8.25 µM]	29.9% [8.25 µM]	39.8% [8.25 µM]	40.9% [8.25 µM]	72.7% [8.25 µM]	69.6% [8.25 µM]
Cc1ccc(C2=NN3C(C2)c2cc(Br)ccc2OC32CCN(Cc3ccccc3)CC2)o1 (centres undefined)	85.1%	107%	79%	94.9%	96.3%	92.1%	82.3%		102%	91.5%	58.6%	116%	98.7%	71.6%	105%	80.3%	79.6%	86.3%	100%
O=C(COc1cccc(/C=C2\COc3ccccc3C2=O)c1)Nc1nccs1	-17.9% (active)	-28.7% (active)	77.3%	73.5%	22.6%	52.3%	78.2%		-68.3% (active)	78.4%	67.3%	64.2%	88.2%	83.5%	102%	-58.5% (active)	-48.4% (active)	72.2%	65%
O=[N+]([O-])c1ccc(Nc2nc(NCCN3CCOCC3)ncc2[N+](=O)[O-])cc1	84.9%	91.8%	76.4%	83.9%	88.6%	96%	84.2%	96.8%	98%	90.2%	63.9%	76.5%	80.9%	56.7%		98.1%	103%	88.2%	
CCN(CC)c1ccc(-c2cc(-c3cc(OC)c(OC)c(OC)c3)nc(N3CCOCC3)c2C#N)cc1	10.7%	2.21% (active)	29.8%	79%	36.7%	-83.3% (active)	-58% (active)	-77.3% (active)	21.8%	36.4%	5.65% (active)	49.4%	19.5%	1.28% (active)	34.5%		18.8%	36.3%	
